Only a selection was taken, and hits are over-represented in it overall.
Tgondii IFNg: inhibitors of Toxoplasma gondii growth with IFN-gamma; Toxoplasma gondii growth in IFN-gamma-treated host cells; active compounds read low; activity change, negative = inhibition, % (test concentration not listed); actives 3.8% (n = 69,000); in the data active means activity change below about -70%, passing the limit was not always enough;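 further: host cells are HeLa cells infected with Toxoplasma gondii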
An asterisk follows results filed as active; i = inactive; ! = not active in a repeat.

SMILES	Tgondii IFNg
O=S(=O)(c1ccccc1)N1CCN(CC(O)COc2ccc3ccccc3c2)CC1 (centres undefined)	-83*
CC(=O)O[C@H]1C[C@@H](O)C(C)(C)C2C[C@@H](OC(C)=O)[C@]3(C)C(CC[C@@]4(C)[C@H](c5ccoc5)OC(=O)C5OC543)[C@]21C (some centres undefined)	18
CCCNc1nc(-c2nnc(-c3cccc(C)c3)o2)nc2ccccc12	-98*
CSc1ssc(=Nc2ccc(F)c(F)c2)c1-c1ccccc1	-71*
CCN1C(=O)CCc2cc(NS(=O)(=O)Cc3ccc(Cl)cc3)ccc21	-41
C[C@@H]1CCCCO[C@H](CN(C)Cc2ccncc2)[C@@H](C)CN([C@H](C)CO)C(=O)c2cc(NS(=O)(=O)c3ccc(Cl)cc3)ccc2O1	-23
Cc1cccc(C2(CNC(=O)c3cccc(Cn4nc(C)cc4C)c3)CCOCC2)c1	11
COc1ccc(-c2ccc3oc(-c4cccnc4)nc3c2)c(OC)c1OC	-49
N#Cc1c(NC(=O)C2CC(=O)OC23CCCCC3)sc2c1CCCCC2 (centres undefined)	-91*
CCC1CN(Cc2cnc(CC3CCCC3)[nH]2)CCN1C(C)C (centres undefined)	0
O=C(NC(=O)c1ccccc1F)OCc1ccc(Cl)cc1Cl	-37
Cc1cccc2c(CC(C)NC(=O)CC(C)n3nnc4ccccc43)c[nH]c12 (centres undefined)	45
CC(C)N(C)Cc1cn2c(n1)CN(C(=O)Cc1cccs1)CC2	2
O=C(Nc1ccc([N+](=O)[O-])cc1Cl)c1cc(Cl)ccc1O	-76*!
O=C(Nc1ccc(S(=O)(=O)Nc2ccccn2)cc1)c1ccc(Cl)c(Cl)c1	-3
COc1ccc(-c2nc(NC3CCN(Cc4ccccc4)CC3)c3ccccc3n2)cc1	-51
CC1(C)C(=O)NC2=C1C(=O)C(=O)c1ccccc12	-82*
CCN1C(=O)N(C2Cc3ccccc3C2)C(=O)C12CCN(Cc1ccc(C#CC(C)(C)O)cc1)CC2	-5
CCOC(=O)CSC1=Nc2ccccc2C2=NC(CC(=O)NCc3ccco3)C(=O)N12 (centres undefined)	15
COc1ccccc1-c1nc(Cc2noc(-c3ccc(F)cc3)n2)c(C)o1	23
CCCSCCCNc1nc(-c2nnc(-c3ccccc3)o2)nc2ccccc12	-92*
CC(=O)N1CC2(CCN(C(=O)[C@@H]3CCCCN3)CC2)CC1C(=O)O (some centres undefined)	41
O=S(=O)(Cc1nc(-c2ccsc2)no1)c1ccc(Cl)cc1	-30
CCN1c2ccc(F)cc2C(=O)NC12CCN(C(=O)c1ccc(OC)cc1)CC2	11
Brc1ccc2[nH]c3c(Br)cc(Br)cc3c2c1	16
SMILES	Tgondii IFNg
CN(C)CC/C=C1\c2ccccc2Sc2ccc(Cl)cc21	-77*!
c1ccc(-n2cccn2)c(CNC2CCC3(CCNCC3)CC2)c1	4
Cc1cccc(CN2C[C@H]3[C@H](C(=O)N(C)C)CCS(=O)(=O)[C@H]3C2)c1	-47
Cc1cc(-c2c(-c3ccccc3)ncn2CCS(C)(=O)=O)n[nH]1	0
CCc1ccc(-c2nccn2Cc2ccc3c(c2)n(C)c(=O)n3C)nc1	23
CCOC(=O)c1cccc(NC(=O)c2ccncc2)c1	26
Cc1ccccc1-c1ncc(CN(C)Cc2cccc3ncccc23)cn1	-89*
CC(=O)c1cc(C(=O)NCCCN2CCCc3ccccc32)cs1	-2
O=C1NCC2(CCCN(C(=O)CCn3cc(Cl)cn3)CC2)O1 (centres undefined)	2
O=C(Nc1cccc2cccnc12)c1ccccc1C1CCNC1 (centres undefined)	21
Cc1cccc(Nc2nc(C(=O)NC3CCCCCCC3)nc3ccccc23)c1	-83*
COC(=O)c1ncn2c1C(=O)OC(COc1ccccc1)C2 (centres undefined)	10
CCN(CC)S(=O)(=O)c1ccc(NC(=O)c2cc3cccc(OC)c3oc2=O)cc1	-49
CCN1CCC2(CC1)OC(=O)C(C)=C2C(=O)Nc1ccccc1OC	162
Cc1cc(C(=O)N2[C@@H]3CC[C@H]2CNC(=O)C3)sc1-c1ccccc1	-52
O=C(O/N=C1/CCCc2occc21)c1ccccc1	10
Cc1ccc(S(=O)(=O)N2CCCC(c3ncc4c(n3)CCN(C)C4)C2)cc1 (centres undefined)	2
COc1ccc(-n2c(=O)c(C(=O)Nc3cccc(C)c3C)c(O)c3cccnc32)cc1	79
CCOc1ccc(-c2nc(CN(C)S(=O)(=O)c3ccccc3)c(C)o2)cc1	3
CNC(=O)c1ccc(-c2nc(CN3CCN(S(=O)(=O)c4ccc(C)cc4C)CC3)c(C)o2)cc1	-66
CCCS(=O)(=O)N1CCC2(CC(=O)N(Cc3c(C)noc3C)C2)C1 (centres undefined)	11
Cc1oc(C2CCN(C(=O)COc3ccccc3)CC2)nc1C(=O)N1CCCCC1	8
COc1ccc(C2c3[nH]c4ccccc4c3CCN2C(=O)CCC2CCCC2)cc1 (centres undefined)	-55
Cc1ccc(C(C)CCN2CCC(NS(C)(=O)=O)CC2)o1 (centres undefined)	-2

Bioassay records deposited in PubChem BioAssay by Broad Institute.
